This passage reports binding signal results from article PMC7862700, “An all-to-all approach to the identification of sequence-specific readers for epigenetic DNA modifications on cytosine”.

Test in all cases: DAPPL (digital affinity profiling via proximity ligation, sequencing); 10 mM Tris-HCl pH 7.5, 50 mM NaCl, 1 mM DTT, 4% glycerol, room temperature, 30 min; GST-TFs on glutathione beads, 16-mer random dsDNA library, 0.1% formaldehyde crosslink after washing; high values mean tight binding
One experiment concerns the target T1, FLI1 (Homo sapiens, UniProt Q01543 1-452).
T1 sequence: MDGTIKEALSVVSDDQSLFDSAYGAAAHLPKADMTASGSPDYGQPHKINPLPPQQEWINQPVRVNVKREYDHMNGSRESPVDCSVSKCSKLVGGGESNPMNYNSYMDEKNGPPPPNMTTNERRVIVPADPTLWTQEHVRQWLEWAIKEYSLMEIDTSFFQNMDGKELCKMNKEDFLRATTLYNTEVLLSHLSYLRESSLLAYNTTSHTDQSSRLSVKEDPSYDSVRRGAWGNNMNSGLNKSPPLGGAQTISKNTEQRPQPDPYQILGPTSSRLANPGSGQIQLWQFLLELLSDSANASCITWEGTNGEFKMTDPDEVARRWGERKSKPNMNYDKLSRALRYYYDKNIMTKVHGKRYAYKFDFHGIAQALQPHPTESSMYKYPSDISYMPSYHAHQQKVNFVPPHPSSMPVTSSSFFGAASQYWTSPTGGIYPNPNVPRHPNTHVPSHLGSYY
Conditions: protein: recombinant; tags: N-terminal GST; dsDNA, one strand shown. An outline of the steps:
(§1)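 Beads coated with glutathione captured GST-fused human transcription factors that had been expressed in yeast, and the factors were then given DNA barcodes and pooled with a tag-only sample. The pools were incubated with 200 nmole of a random double-stranded 16-mer DNA library in Tris/NaCl/DTT/glycerol buffer for 30 min at room temperature, washed, crosslinked with 0.1% formaldehyde and proximity-ligated with BsaI/T4 ligase at 37 °C for 1 h. PCR amplification and Illumina NextSeq500 sequencing came last. Binding signal is each hexamer's read frequency for a factor divided by its frequency for the tag-only sample.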

Another experiment has as its target T2, ELK1 (Homo sapiens, UniProt P19419 1-428).
T2 sequence: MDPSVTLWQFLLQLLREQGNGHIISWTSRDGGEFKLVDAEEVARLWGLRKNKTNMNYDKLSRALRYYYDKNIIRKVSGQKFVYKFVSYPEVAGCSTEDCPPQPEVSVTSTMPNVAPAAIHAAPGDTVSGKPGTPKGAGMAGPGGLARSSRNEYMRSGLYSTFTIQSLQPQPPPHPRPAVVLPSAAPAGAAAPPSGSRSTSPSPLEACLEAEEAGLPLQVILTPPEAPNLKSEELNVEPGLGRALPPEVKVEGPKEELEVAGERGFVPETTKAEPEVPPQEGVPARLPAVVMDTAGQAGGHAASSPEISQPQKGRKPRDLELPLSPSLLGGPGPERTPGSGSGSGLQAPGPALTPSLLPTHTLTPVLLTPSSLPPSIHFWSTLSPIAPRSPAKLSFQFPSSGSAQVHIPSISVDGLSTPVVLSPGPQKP
As to conditions: protein: recombinant; tags: N-terminal GST; dsDNA, one strand shown. An outline of the steps: as §1

A further experiment concerns the target T3, GABPA (Homo sapiens, UniProt Q06546 1-454).
T3 sequence: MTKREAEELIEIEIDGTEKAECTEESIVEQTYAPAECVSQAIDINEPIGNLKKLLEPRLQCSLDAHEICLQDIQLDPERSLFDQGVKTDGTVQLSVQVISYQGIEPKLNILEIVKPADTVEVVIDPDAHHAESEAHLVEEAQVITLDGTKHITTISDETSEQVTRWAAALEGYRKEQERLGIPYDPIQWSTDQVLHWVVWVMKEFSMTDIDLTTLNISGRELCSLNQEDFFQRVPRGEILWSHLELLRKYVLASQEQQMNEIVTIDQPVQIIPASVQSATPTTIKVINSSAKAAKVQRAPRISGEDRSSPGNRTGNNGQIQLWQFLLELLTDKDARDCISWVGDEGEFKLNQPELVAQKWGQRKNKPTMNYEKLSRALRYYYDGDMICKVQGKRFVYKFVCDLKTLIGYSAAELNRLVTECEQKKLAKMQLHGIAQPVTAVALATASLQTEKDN
Conditions: protein: recombinant; tags: N-terminal GST; dsDNA, one strand shown. An outline of the steps: as §1

Another experiment deals with T4, ERG (Homo sapiens, UniProt P11308 1-479).
T4 sequence: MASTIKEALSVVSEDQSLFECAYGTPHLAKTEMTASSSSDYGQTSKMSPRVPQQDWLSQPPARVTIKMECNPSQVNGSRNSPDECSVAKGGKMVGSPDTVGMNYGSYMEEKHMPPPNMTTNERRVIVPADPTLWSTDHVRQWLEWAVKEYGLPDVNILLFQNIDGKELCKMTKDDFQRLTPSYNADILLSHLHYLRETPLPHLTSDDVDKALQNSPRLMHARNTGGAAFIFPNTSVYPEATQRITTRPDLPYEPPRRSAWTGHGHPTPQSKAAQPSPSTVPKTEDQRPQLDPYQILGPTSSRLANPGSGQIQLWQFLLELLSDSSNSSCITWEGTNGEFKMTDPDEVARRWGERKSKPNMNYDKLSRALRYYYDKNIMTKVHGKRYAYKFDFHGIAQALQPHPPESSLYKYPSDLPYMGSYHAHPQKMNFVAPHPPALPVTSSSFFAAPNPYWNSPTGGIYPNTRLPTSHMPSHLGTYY
As to conditions: protein: recombinant; tags: N-terminal GST; dsDNA, one strand shown. An outline of the steps: as §1

The next experiment addresses ELF1 (Homo sapiens, UniProt P32519 1-619). Conditions: protein: recombinant; tags: N-terminal GST; dsDNA, one strand shown. An outline of the steps:
as §1

The target of another experiment is T5, EHF (Homo sapiens, UniProt Q9NZC4 1-300).
T5 sequence: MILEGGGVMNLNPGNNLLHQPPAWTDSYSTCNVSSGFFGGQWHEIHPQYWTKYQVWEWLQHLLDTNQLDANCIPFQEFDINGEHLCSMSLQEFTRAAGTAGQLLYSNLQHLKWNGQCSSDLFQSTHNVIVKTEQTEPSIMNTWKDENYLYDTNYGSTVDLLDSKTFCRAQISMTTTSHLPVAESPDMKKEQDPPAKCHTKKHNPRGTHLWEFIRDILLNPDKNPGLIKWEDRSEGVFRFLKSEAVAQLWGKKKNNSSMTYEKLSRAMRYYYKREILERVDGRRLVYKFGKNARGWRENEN
Conditions: protein: recombinant; tags: N-terminal GST; dsDNA, one strand shown. An outline of the steps: as §1

A further experiment has as its target SPI1 (Homo sapiens, UniProt P17947 1-270). Conditions: protein: recombinant; tags: N-terminal GST; dsDNA, one strand shown. The essentials:
as §1

The target of the next experiment is SPIB (Homo sapiens, UniProt Q01892 1-262). As to conditions: protein: recombinant; tags: N-terminal GST; dsDNA, one strand shown. An outline of the steps: as §1
The next experiment concerns the target T6, ELK3 (Homo sapiens, UniProt P41970 1-407).
T6 sequence: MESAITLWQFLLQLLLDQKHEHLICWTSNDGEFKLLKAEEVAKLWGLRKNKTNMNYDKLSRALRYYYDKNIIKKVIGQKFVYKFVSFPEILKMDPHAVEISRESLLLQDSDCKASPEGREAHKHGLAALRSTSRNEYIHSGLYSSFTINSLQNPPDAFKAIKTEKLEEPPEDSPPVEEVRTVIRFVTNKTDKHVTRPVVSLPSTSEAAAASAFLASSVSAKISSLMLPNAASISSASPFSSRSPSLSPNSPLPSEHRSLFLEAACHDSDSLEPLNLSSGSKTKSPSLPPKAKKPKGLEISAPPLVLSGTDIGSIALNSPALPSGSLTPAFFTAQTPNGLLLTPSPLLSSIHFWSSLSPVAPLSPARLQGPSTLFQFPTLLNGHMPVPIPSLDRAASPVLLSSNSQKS
As to conditions: protein: recombinant; tags: N-terminal GST; dsDNA, one strand shown. The essentials: as §1

In a further experiment the target is T7, FEV (Homo sapiens, UniProt Q99581 1-238).
T7 sequence: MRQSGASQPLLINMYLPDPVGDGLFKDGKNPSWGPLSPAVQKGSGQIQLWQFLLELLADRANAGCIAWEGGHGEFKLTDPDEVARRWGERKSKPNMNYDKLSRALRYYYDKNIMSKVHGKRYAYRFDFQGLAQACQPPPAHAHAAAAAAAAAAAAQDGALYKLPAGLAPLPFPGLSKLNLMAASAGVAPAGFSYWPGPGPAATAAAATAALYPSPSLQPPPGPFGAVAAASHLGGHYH
As to conditions: protein: recombinant; tags: N-terminal GST; dsDNA, one strand shown. An outline of the steps: as §1

For another experiment, the target named is ETV5 (Homo sapiens, UniProt P41161 1-510). Conditions: protein: recombinant; tags: N-terminal GST; dsDNA, one strand shown. An outline of the steps:
as §1

The target of the next experiment is HSF1 (Homo sapiens, UniProt Q00613 1-529). As to conditions: protein: recombinant; tags: N-terminal GST; chain copies: 3; dsDNA, one strand shown. An outline of the steps:
as §1

Another experiment has as its target T8, SPIC (Homo sapiens, UniProt Q8N5J4 1-248).
T8 sequence: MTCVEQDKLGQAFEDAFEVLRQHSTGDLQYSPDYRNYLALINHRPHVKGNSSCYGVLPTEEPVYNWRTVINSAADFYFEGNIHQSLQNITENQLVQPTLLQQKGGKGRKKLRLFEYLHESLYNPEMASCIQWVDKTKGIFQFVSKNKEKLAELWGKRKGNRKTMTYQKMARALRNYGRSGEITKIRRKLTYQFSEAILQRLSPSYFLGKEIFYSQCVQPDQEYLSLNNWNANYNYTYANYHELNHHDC
Conditions: protein: recombinant; tags: N-terminal GST; dsDNA, one strand shown. The essentials: as §1

In the next experiment the target is ELF4 (Homo sapiens, UniProt Q99607 1-663). As to conditions: protein: recombinant; tags: N-terminal GST; dsDNA, one strand shown. The essentials:
as §1

The target in the next experiment is T9, ETV2 (Homo sapiens, UniProt O00321 1-342).
T9 sequence: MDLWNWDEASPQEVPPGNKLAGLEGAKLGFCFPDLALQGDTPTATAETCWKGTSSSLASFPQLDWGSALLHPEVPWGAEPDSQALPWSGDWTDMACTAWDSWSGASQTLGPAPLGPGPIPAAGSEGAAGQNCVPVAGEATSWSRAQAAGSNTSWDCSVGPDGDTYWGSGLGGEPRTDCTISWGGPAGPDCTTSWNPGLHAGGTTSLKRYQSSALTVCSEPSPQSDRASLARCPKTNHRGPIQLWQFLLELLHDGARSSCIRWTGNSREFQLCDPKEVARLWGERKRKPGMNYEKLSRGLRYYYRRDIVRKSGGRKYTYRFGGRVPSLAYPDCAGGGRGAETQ
As to conditions: protein: recombinant; tags: N-terminal GST; dsDNA, one strand shown. An outline of the steps:
as §1

A further experiment has as its target T10, ELF3 (Homo sapiens, UniProt P78545 1-371).
T10 sequence: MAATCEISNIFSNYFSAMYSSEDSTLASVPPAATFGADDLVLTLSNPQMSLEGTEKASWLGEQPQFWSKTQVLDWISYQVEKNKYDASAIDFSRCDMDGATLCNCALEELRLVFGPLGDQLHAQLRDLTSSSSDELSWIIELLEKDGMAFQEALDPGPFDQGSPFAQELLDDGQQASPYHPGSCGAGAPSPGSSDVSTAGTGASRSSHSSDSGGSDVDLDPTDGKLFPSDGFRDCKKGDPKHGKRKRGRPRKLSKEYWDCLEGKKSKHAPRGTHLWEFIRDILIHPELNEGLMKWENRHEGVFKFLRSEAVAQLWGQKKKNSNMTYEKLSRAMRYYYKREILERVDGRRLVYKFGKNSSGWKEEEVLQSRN
Conditions: protein: recombinant; tags: N-terminal GST; dsDNA, one strand shown. An outline of the steps: as §1

The next experiment has as its target ETV1 (Homo sapiens, UniProt P50549 1-477). Conditions: protein: recombinant; tags: N-terminal GST; dsDNA, one strand shown. The essentials:
as §1

Sequence of HSF1 (Q00613 whole entry): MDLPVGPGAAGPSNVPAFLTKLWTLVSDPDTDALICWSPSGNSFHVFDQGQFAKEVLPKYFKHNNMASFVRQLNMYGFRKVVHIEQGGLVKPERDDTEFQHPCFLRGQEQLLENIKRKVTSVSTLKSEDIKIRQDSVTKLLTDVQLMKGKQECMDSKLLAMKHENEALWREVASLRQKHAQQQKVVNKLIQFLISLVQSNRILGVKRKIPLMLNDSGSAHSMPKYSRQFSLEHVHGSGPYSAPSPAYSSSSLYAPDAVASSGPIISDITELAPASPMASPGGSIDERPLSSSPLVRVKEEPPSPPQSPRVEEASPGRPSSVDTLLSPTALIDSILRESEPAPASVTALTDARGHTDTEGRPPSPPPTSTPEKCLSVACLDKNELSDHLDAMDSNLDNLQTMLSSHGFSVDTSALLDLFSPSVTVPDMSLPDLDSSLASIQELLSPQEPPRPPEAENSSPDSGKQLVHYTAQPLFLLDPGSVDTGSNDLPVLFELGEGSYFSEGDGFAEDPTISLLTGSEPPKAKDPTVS
Sequence of ETV1 (P50549 whole entry): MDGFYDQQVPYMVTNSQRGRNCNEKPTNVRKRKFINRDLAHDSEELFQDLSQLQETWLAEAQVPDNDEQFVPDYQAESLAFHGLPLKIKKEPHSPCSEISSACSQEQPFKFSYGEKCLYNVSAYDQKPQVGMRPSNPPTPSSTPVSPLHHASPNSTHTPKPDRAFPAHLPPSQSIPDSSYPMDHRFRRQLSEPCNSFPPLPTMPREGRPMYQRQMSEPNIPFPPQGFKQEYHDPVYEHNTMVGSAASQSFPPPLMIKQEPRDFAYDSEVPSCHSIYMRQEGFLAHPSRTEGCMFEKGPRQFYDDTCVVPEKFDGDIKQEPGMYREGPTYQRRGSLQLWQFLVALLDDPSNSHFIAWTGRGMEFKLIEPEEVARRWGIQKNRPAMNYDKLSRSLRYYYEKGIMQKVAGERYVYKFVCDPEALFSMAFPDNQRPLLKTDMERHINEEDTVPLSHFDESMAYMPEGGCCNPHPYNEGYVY
Sequence of ELF1 (P32519 whole entry): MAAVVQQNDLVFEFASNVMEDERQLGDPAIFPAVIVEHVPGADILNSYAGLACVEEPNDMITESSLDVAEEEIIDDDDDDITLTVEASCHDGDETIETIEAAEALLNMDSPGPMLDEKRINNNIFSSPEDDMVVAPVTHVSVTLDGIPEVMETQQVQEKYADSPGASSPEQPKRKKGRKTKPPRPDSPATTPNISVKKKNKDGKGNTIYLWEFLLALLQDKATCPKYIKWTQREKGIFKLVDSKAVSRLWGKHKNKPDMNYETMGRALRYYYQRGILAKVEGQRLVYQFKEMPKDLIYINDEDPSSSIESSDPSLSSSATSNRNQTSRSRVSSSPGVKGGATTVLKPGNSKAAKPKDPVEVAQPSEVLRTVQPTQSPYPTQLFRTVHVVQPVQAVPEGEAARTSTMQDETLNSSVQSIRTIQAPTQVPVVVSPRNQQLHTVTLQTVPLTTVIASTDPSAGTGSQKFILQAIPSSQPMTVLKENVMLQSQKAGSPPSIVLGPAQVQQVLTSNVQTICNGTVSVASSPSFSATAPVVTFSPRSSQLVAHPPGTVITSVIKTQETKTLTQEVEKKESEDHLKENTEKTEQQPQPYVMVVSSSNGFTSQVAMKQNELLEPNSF
Sequence of SPIB (Q01892 whole entry): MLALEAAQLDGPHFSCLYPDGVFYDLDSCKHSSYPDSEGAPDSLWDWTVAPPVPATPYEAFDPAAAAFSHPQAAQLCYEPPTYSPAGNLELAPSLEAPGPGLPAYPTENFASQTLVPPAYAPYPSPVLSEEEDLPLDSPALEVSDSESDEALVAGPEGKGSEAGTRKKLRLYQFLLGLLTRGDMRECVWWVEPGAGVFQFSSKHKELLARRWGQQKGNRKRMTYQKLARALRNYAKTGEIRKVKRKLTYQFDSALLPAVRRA
Sequence of ETV5 (P41161 whole entry): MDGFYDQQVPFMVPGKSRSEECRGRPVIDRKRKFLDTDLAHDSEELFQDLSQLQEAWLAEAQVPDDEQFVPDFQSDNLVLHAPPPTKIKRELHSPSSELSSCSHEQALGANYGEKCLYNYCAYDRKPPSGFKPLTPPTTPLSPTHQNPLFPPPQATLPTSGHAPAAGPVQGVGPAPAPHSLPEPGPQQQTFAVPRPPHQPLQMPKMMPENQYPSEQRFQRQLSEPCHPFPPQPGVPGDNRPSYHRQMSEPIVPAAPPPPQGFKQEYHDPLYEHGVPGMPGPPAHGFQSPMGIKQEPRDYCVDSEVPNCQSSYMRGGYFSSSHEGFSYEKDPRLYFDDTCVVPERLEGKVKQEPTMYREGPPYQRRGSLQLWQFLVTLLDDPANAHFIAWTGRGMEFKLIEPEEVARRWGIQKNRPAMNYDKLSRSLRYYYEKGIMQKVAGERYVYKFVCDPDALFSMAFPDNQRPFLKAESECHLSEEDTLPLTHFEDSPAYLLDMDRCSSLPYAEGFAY
Sequence of ELF4 (Q99607 whole entry): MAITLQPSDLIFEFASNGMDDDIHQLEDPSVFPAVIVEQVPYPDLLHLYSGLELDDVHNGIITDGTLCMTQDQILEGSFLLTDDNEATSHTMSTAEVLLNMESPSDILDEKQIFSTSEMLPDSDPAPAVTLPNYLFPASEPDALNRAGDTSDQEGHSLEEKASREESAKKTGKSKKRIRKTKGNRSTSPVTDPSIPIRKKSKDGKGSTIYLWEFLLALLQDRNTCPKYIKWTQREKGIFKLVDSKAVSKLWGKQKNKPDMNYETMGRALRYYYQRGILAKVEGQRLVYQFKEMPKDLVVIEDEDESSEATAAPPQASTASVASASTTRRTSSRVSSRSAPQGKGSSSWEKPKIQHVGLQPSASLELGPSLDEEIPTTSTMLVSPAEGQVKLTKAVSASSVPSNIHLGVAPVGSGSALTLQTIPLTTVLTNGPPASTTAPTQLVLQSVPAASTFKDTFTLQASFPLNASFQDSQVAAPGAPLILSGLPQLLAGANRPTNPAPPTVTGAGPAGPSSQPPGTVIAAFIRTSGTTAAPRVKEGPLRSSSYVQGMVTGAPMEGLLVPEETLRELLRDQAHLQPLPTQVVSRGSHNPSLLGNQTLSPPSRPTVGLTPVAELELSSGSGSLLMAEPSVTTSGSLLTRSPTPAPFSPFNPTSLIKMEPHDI

On to GTTTTC, for which the binding signal in the experiment with FLI1 was 1.19 fold enrichment (6-mer frequency, TF over GST control); in the experiment with ELK1 it was 1.2 fold enrichment (6-mer frequency, TF over GST control); with GABPA, 1.23 fold enrichment (6-mer frequency, TF over GST control); with ERG, 1.24 fold enrichment (6-mer frequency, TF over GST control); with ELF1, 1.15 fold enrichment (6-mer frequency, TF over GST control); with EHF it was 1.28 fold enrichment (6-mer frequency, TF over GST control). Moreover, the binding signal with SPI1 is 1.17 fold enrichment (6-mer frequency, TF over GST control); in the experiment with SPIB, 1.2 fold enrichment (6-mer frequency, TF over GST control); in the experiment with ELK3, 1.23 fold enrichment (6-mer frequency, TF over GST control); with FEV, 1.21 fold enrichment (6-mer frequency, TF over GST control); with ETV5, 1.24 fold enrichment (6-mer frequency, TF over GST control); with HSF1, 1.13 fold enrichment (6-mer frequency, TF over GST control). In addition, the binding signal with SPIC was 1.1 fold enrichment (6-mer frequency, TF over GST control); in the experiment with ELF4, 1.2 fold enrichment (6-mer frequency, TF over GST control); in the experiment with ETV2, 1.25 fold enrichment (6-mer frequency, TF over GST control); in the experiment with ELF3, 1.32 fold enrichment (6-mer frequency, TF over GST control); with ETV1, 1.13 fold enrichment (6-mer frequency, TF over GST control).
